# Laboratory results reported in PubChem BioAssay (NCI).
# The panel holds about 83,000 compounds, 20% with a hit somewhere; the sample as a whole holds those more often.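 Testing used 96-well plates and a 48-hour single-concentration exposure. Example: -40 means 40% of the starting cells died.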 A number with no mark means an inactive call. Calls of active or inactive are those of the source. The calls were made as follows: active = growth percent below 10; inactive = the rest.
# Experiments:
# Assay in all cases: NCI-60 one-dose screen, 48 h (100 = growth as untreated, 0 = no growth, -100 = all killed)
# SR leukemia = conditions: 10 µM unless noted
# RPMI-8226 leukemia = conditions: 10 µM unless noted
# OVCAR-8 ovarian = conditions: 10 µM unless noted
# OVCAR-5 ovarian = conditions: 10 µM unless noted
# OVCAR-4 ovarian = conditions: 10 µM unless noted
# SK-OV-3 ovarian = conditions: 10 µM unless noted
# IGROV1 ovarian = conditions: 10 µM unless noted
# OVCAR-3 ovarian = conditions: 10 µM unless noted
# NCI/ADR-RES ovarian = conditions: 10 µM unless noted
# T-47D breast = conditions: 10 µM unless noted
# MDA-MB-435 melanoma = conditions: 10 µM unless noted
# SW-620 colon = conditions: 10 µM unless noted
# MCF7 breast = conditions: 10 µM unless noted
# HCT-116 colon = conditions: 10 µM unless noted
# HCC-2998 colon = conditions: 10 µM
# KM12 colon = conditions: 10 µM unless noted
# BT-549 breast = conditions: 10 µM unless noted
SMILES,growth (SR leukemia),growth (RPMI-8226 leukemia),growth (OVCAR-8 ovarian),growth (OVCAR-5 ovarian),growth (OVCAR-4 ovarian),growth (SK-OV-3 ovarian),growth (IGROV1 ovarian),growth (OVCAR-3 ovarian),growth (NCI/ADR-RES ovarian),growth (T-47D breast),growth (MDA-MB-435 melanoma),growth (SW-620 colon),growth (MCF7 breast),growth (HCT-116 colon),growth (HCC-2998 colon),growth (KM12 colon),growth (BT-549 breast)
Cc1cc(-c2cc(O)ccc2Cl)cc2nnc(Nc3ccc(OCCN4CCCC4)cc3)nc12,-35% (active),-43.9% (active),-63.6% (active),-83.5% (active),-81.9% (active),-77.7% (active),-60.2% (active),-79.7% (active),-69.3% (active),-47.8% (active),-73.3% (active),-74.8% (active),-54.4% (active),-57.5% (active),-72.6% (active),-76.2% (active),
C/C=C/C=N/NC(=S)Nc1ccccc1,83.4%,104%,96.5%,82.2%,94.1%,94.2%,93.6%,117%,99%,111%,109%,121%,86%,97.9%,104%,98.6%,
COc1cc2c(Oc3ccc(NC(=O)C4(C(=O)Nc5ccc(F)cc5)CC4)cc3F)ccnc2cc1OCCCN1CCOCC1,-16.7% (active),10.3%,26.8%,11.7%,32.1%,-13.8% (active),-34.7% (active),46.5%,9.62% (active),0.289% (active),-75.1% (active),-31.4% (active),-22.2% (active),,7.76% (active),0.619% (active),17.8%
COc1cnc2c(c1)C(=O)c1c-2n(CCCn2ccnc2)c(=O)c2cc(Cl)ccc12,-10.3% (active),-15.3% (active),17.4%,26.6%,40.4%,-28% (active),35.2%,-8.34% (active),4.79% (active),-1.88% (active),11%,20.1%,7.47% (active),,31.6%,9.84% (active),13.2%
COc1ccc(-c2ccc3c(N4CCOC[C@@H]4C)nc(N4CCOC[C@@H]4C)nc3n2)cc1CO,9% (active),4.83% (active),-3.37% (active),7.09% (active),-26% (active),-33.7% (active),-33.2% (active),13%,-1.68% (active),-35% (active),-14.1% (active),8.32% (active),5.12% (active),21.9%,10.3%,13.1%,
CCN1CCN(Cc2ccc(-c3cc4c(N[C@H](C)c5ccccc5)ncnc4[nH]3)cc2)CC1,21.2%,55.9%,35.6%,8.61% (active),76.2%,-7.56% (active),-1.26% (active),56.8%,46.7%,29%,37%,13.1%,48.6%,,14.3%,31.2%,79.2%
O=C(NOCCO)c1ccc2cncn2c1Nc1ccc(I)cc1F,56.9%,72.8%,58.6%,19.3%,70.8%,49%,26.2%,102%,71.8%,83.4%,47.4%,24.6%,96.2%,15.1%,,28.6%,88.8%
COc1cc2c(cc1OCCCCCCN1CCN(c3ncnc4ccccc34)CC1)N=CC1CCCN1C2=O (stereo unspecified),-29.6% (active),-47.4% (active),-12.1% (active),10.2%,-14.4% (active),20.7%,1.08% (active),-6.78% (active),6.93% (active),6.98% (active),-77.1% (active),-19.1% (active),11.2%,,,-27.9% (active),-40.8% (active)
Cc1cccc(Cl)c1NC(=O)c1cnc(Nc2cc(N3CCOCC3)cc(S(C)(=O)=O)c2)s1,43.3%,70.5%,-2.17% (active),15.6%,53.8%,-23.8% (active),-49.1% (active),32.1%,64.4%,-15.6% (active),69.9%,113%,65%,13.2%,,87.8%,66.7%
C=CC(=O)Nc1cccc(Oc2nc(Nc3ccc(N4CCN(C)CC4)cc3)nc3ccsc23)c1,-23.5% (active),-29.8% (active),-38.8% (active),8.45% (active),-63.6% (active),-2.6% (active),-69.9% (active),-80.7% (active),-3.05% (active),-51% (active),-93.3% (active),-62.2% (active),-60.9% (active),,,-79.1% (active),-37.5% (active)
O=C1CC(c2cccc(F)c2)c2c(n[nH]c2-c2ccc(Cl)cc2)N1 (stereo unspecified),89.3%,81.8%,85.9%,84.7%,95.4%,86.4%,101%,100%,93.9%,55.8%,99.5%,114%,96.5%,,102%,91.7%,92.4%
C[C@H]1Oc2cc(cnc2N)-c2c(nn(C)c2C#N)CN(C)C(=O)c2ccc(F)cc21,6.17% (active),92.6%,83.2%,58.3%,81.1%,55.1%,80.2%,108%,80.4%,84.4%,80%,90.4%,60%,68.7%,,9.06% (active),103%
S=C(NCc1ccc2c(c1)OCO2)N1CCN(c2ncnc3c2oc2ccccc23)CC1,14.8%,21.3%,24.8%,62.1%,14.1%,35.6%,33.4%,30.9%,28.3%,1.12% (active),19.3%,40.9%,18.7%,34.3%,57.4%,45.2%,
CN1CCC(COc2cnc(-c3cccc(Cn4nc(-c5cccc(C#N)c5)ccc4=O)c3)nc2)CC1,-9.84% (active),50.8%,59.9%,78.9%,75.4%,70.3%,73.3%,81.7%,82.2%,-49.1% (active),53.8%,45.6%,60.3%,,80.7%,33.7%,63.4%
Cc1ccc(NC(=O)Nc2ccc(Nc3ncnc4sc5c(c34)CCOC5)cc2)cc1Cl,89%,105%,91.9%,114%,121%,73.4%,99.1%,102%,106%,58.5%,103%,133%,82.8%,,112%,105%,101%
COc1ccc2c(c1)cn1c3ccc(O)cc3nc(N)c21,3.65% (active),25.4%,28.1%,38.3%,37.7%,5.03% (active),17.4%,43%,-0.794% (active),37.3%,-16.6% (active),26.8%,17.2%,18%,22.5%,27.1%,
CNC(=O)c1cc(Oc2ccc(NC(=O)Nc3cc(C(C)(C)C)nn3-c3ccc4ncccc4c3)c(F)c2)ccn1,-8.95% (active),0.22% (active),-30.2% (active),-3.54% (active),-13.6% (active),-13.3% (active),-20.2% (active),1.66% (active),,-17.7% (active),-88% (active),-0.427% (active),-6.46% (active),-51.8% (active),-31.5% (active),-23.8% (active),-38.2% (active)
O=C(CNc1nc2ccccc2s1)Nc1ccc(-c2nc3ccccc3s2)cc1,91.3%,107%,102%,98.4%,102%,107%,66.6%,98%,102%,73.9%,109%,109%,24.8%,98.9%,92.1%,99.2%,
ClCc1ccc(-c2ccc(Cn3cnc4c(Cl)nc(Cl)nc43)cc2)cc1,8.65% (active),-47.4% (active),-40% (active),57.8%,21.7%,87.8%,-64.4% (active),-93.1% (active),20.8%,-23.5% (active),4.56% (active),-31.6% (active),-31.8% (active),-59.6% (active),,-66.9% (active),
